Bioassay records from PubChem BioAssay.
Rows were chosen to be rich in hits. Some 4.1% of all compounds tested hit in one or more screens of this group.
ssDAF12 agonist = activators of S. stercoralis DAF-12 nuclear receptor; HEK293 ssDAF-12/GRIP1 lit1-tk-luc reporter, luminescence; % of 3 µM dafachronic acid response; activation, % at 6.8 µM; 1% of 370,000 active;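 active means activation above the mean over all tested compounds plus 3 SD, cut at about 0.9% in these data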;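 further: 0% = DMSO-only wells and 100% = 3 µM delta7-dafachronic acid wells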
hgDAF-12 ag = activates the H. glycines DAF-12 receptor ligand-binding domain; 1.8% of 370,000 active; activation, % at 6.8 µM; AID 687014; HEK293 GAL4-hgDAF12 UAS-luciferase reporter, agonist luminescence; normalized to butyrate control;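 active means activation above a cutoff set at the mean of all screened compounds plus 3 SD, cut at about 10% in these data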;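 further: 0% = DMSO wells and 100% = sodium butyrate wells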
DAX1 inh-1 = DAX1 (NR0B1) inhibition, primary screen; AID 652010; HEK293T StAR-luciferase reporter, SF-1/DAX-1 repression relief; inhibition, % at 6.8 µM; 1.1% of 370,000 active;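 active means inhibition above the mean over all tested compounds plus 3 SD, cut at about 3.6% in these data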;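 further: 0% = DAX-1 cells with DMSO and 100% = cells lacking DAX-1 with DMSO; higher inhibition means more luminescence from relief of DAX-1 repression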
DAX1 inh-2 = inhibitors of human orphan nuclear receptor DAX1 (NR0B1); HEK293 Gal4-DAX1 luciferase reporter, luminescence; AID 504766; 0.99% of 340,000 active; inhibition, % at 6.75 µM; P51843;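 active means inhibition above the mean over all tested compounds plus 3 SD, cut at about 4.2% in these data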;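 further: 0% = DAX1-transfected cells with DMSO and 100% = empty-vector control cells with DMSO; inhibition shows as a rise in luminescence from relieved DAX1 repression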
Target sequence (P51843 207-470 limits assumed): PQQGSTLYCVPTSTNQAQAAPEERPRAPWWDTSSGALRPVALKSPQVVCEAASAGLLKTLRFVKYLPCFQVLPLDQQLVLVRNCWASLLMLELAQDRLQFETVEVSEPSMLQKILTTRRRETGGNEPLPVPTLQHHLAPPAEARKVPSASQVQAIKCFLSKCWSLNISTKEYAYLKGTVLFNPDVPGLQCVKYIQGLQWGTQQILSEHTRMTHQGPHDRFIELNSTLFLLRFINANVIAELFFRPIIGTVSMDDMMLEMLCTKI
hcDAF12 agonist = activates DAF-12 receptor from parasite H. contortus. HEK293 hcDAF-12 lit1-tk-luc reporter, luminescence; 0% DMSO, 100% Δ7-dafachronic acid. activation, % at 6.8 µM. 1.4% of 370,000 active;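 active means activation above the mean of all tested compounds plus 3 SD, cut at about 5.5% in these data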;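 further: 100% = response to 3 µM Δ7-dafachronic acid high control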
Active calls of the source: *; . = no result shown.

SMILES | ssDAF12 agonist | hgDAF-12 ag | DAX1 inh-1 | DAX1 inh-2 | hcDAF12 agonist
CCOC(=O)[C@H]1[C@H]2COc3ccc(OC)cc3[C@@H]2N2C(=O)CN(CCc3c[nH]c4ccccc34)C(=O)[C@@]12C | 1.0* | -1 | 0 | 1 | 5
Cc1ccc(S(=O)(=O)Nc2ccc(O)c3ccccc23)c(C)c1 | 0 | -2 | -1 | -1 | 0
Cc1ccccc1/C=N/NC(=O)CSc1nc2ccccc2o1 | -1 | 0 | 0 | 0 | -2
O=C(Nc1ccccc1N1CCOCC1)c1cc2ccccc2o1 | 1.3* | 2 | 0 | 0 | 1
Cc1cccc(N2N=C(C(=O)OCC(=O)c3ccccc3)CCC2=O)c1 | -1 | 4 | 0 | 1 | 1
COc1ccc(CCNC(=O)CSc2nc3[nH]ncc3c(=O)n2-c2ccc(C)c(Cl)c2)cc1OC | 1.8* | 0 | -3 | 1 | 2
C=C(C1=CCN(S(=O)(=O)C(C)(C)C)[C@H]1CCO)c1ccccc1 | -1 | -1 | -1 | 5.8* | 0
O=C(Cc1c[nH]c2ccccc12)Nc1nccs1 | 0 | 3 | 0 | 1 | 2
CC(C)c1ccc(NC(=O)NN2CCOCC2)cc1 | 1.5* | 13* | 4.3* | 5.0* | 3
CCCCNC(=O)C(NC(=O)Cc1cc(C(F)(F)F)cc(C(F)(F)F)c1)C(=O)c1ccccc1 (stereo not drawn) | 0 | 2 | 0 | . | 0
COC(=O)C1CN(C2CC2)CCS(=O)(=O)N1Cc1cn(Cc2ccc(OC)cc2)nn1 (stereo not drawn) | 0 | 1 | 0 | . | -1
O=C(NC(=S)Nc1ccc2cn[nH]c2c1)c1ccccc1 | 0 | 12* | 3.6* | 2 | 4
Cc1nc(NC(=O)c2cc3ccccc3o2)ccc1Br | 0 | 7 | 2 | 2 | -1
COc1cccc(/C=N/n2c(C)nc3ccccc3c2=O)c1O | -1 | 1 | 1 | 5.5* | 0
Cc1cc(NC(=O)Cn2cc([N+](=O)[O-])cn2)no1 | -1 | -1 | 0 | 4.7* | 1
COc1ccc(NC(=O)CCSc2ccc(F)cc2)cc1 | 0 | 10 | 3 | 4.2* | 3
CCN(CC)C(=O)c1ncn2c1C(=O)N[C@@H](C)C2 | -1 | -4 | 0 | . | 1
CC(=O)c1cccc(NC(=O)NC2CCCCC2)c1 | . | . | . | -1 | .
CC1CCN(C(=O)CCCOc2ccc(Cl)cc2)CC1 | 1.3* | 3 | 0 | 1 | -1
CCN(CC(=O)Nc1ccc2c(c1)OCCO2)C(=O)/C=C/c1cccc(OC)c1OC | 0 | 5 | 2 | 2 | 1
COc1ccc(NC(=O)Nc2ccc(OC)cc2)cc1 | 0 | 6 | 1 | 1 | 0
O=C(Nc1nncs1)c1cc2c(s1)CCC2 | -1 | 12* | 3 | 1 | 2
S=c1[nH]nc(CSCCOc2ccc(Cl)cc2Cl)o1 | -1 | 0 | 0 | 0 | 1
Cc1cccc(Nc2ccc([N+](=O)[O-])cc2C(=O)O)c1 | 0 | 1 | 1 | 1 | -1
CCCCOCCCNC(=O)C[C@H]1C[C@@]2(C(=O)OC)C(=C[C@H](C(C)C)O[C@@H]2C2CC2)N(Cc2ccc(Cl)cc2Cl)C1=O | 0 | -2 | -1 | . | -2
SMILES | ssDAF12 agonist | hgDAF-12 ag | DAX1 inh-1 | DAX1 inh-2 | hcDAF12 agonist
CC(=O)c1ccc(N=C2C(=O)Nc3ccccc32)cc1 | -1 | 5 | 0 | -2 | -1
COc1ccc(C(=O)Nc2ccccc2C(N)=O)cc1 | 0 | 13* | 2 | 0 | 0
CCN(CC)c1ccc(/C=N/N=C(c2ccccc2)c2ccccc2)c(O)c1 | -2 | -1 | -1 | 0 | -2
CC(=O)OC(C(=O)Nc1nccs1)c1ccccc1 (stereo not drawn) | -1 | -1 | 1 | 3 | 0
CC(C)(C)c1ccc(S(=O)(=O)N2CCCC(C(=O)NCCN3CCC(Cc4ccccc4)CC3)C2)cc1 (stereo not drawn) | -1 | -3 | -1 | . | -3
CCOC(=O)C1=NNC(C(=O)O)C1c1ccccc1 (stereo not drawn) | 0 | 10* | -1 | 0 | 6.0*
O=c1ccc(-c2ccccc2)no1 | -1 | 2 | 0 | 0 | 0
CN(C)S(=O)(=O)c1ccc(NC(=O)C2COc3ccccc3O2)cc1 (stereo not drawn) | 0 | -2 | 0 | 4.5* | -2
COC(=O)C1CN(C(=O)c2ccc(OC(F)F)cc2)c2ccccc2O1 (stereo not drawn) | -1 | 0 | 0 | 4.3* | 0
Cc1cc2nc(-c3nnnn3C3CCCCC3)c(=O)[nH]c2cc1C | -1 | 2 | 0 | . | -2
CCOC(=O)c1c(C)oc2c1c(C=NCC1CCCO1)c(O)c1ccccc12 (stereo not drawn) | -1 | -4 | -1 | 6.6* | 0
COc1ccccc1C1CC(=O)Oc2cc(O)ccc21 (stereo not drawn) | -2 | 1 | 4.0* | 0 | -1
CCOC(=O)CN1CC23C=CC(O2)C(C(=O)Nc2cc(OC)ccc2OC)C3C1=O (stereo not drawn) | -1 | -3 | 0 | 4.9* | -2
Cc1cccc(N=NC(=S)NNc2cccc(C)c2)c1 | 0 | 9 | 3.7* | 2 | 6.1*
Cc1ccc(S(=O)(=O)N2CCC(=O)N(C(COCc3ccc(Cl)cc3Cl)Cc3ccccc3)CC2)cc1 (stereo not drawn) | -2 | 3 | -1 | 5.3* | -1
Cc1nn(-c2ccccc2)c2c1CC(=O)Nc1ccccc1-2 | -1 | -5 | -1 | 2 | -1
Cc1ccccc1/C=C1\CCCc2ccccc2C1=O | 1 | 10 | 3 | 6.0* | 4
COC(=O)C1CN(C2CCCC2)CCS(=O)(=O)N1Cc1cn(Cc2ccc(Cl)cc2)nn1 (stereo not drawn) | -2 | 1 | 0 | . | -2
c1cnc2nc(-c3ccc4c(c3)OCO4)cn2c1 | -1 | 13* | 4.1* | 1 | 3
O[C@H](COc1ccc(OC(F)(F)F)cc1)CN1CCC(C(O)(c2ccccc2)c2ccccc2)CC1 | -2 | -2 | -2 | . | -3
Cc1c(C(=O)N(Cc2ccco2)Cc2cccs2)oc2ccccc12 | 1.1* | 2 | 1 | 5.5* | 0
Cc1cccc(NC(=O)C2COc3ccccc3O2)n1 (stereo not drawn) | -1 | 1 | 0 | 0 | -2
Oc1ccc(Cl)cc1CNCC1CCCO1 (stereo not drawn) | -2 | 0 | -1 | 0 | 0
O=C(O)c1cccc2c1C(=O)N(Cc1ccccc1)C2 | 1.2* | 1 | 1 | 0 | -1
CC[C@]1(C(=O)OC)[C@H]2C(=O)N(C)C(=O)[C@H]2[C@H]2CN=C(SC)N21 | -1 | 2 | 0 | 0 | -2
O=S1(=O)CC2c3ccccc3CN2CN1Cc1ccc(F)cc1 (stereo not drawn) | 0 | 0 | 0 | . | 0
S=C(N/N=C/c1ccccc1Cl)Nc1ccccc1 | 1 | 11* | 1 | 4.4* | 3
Clc1ccc(Nc2nnc(-c3ccc4c(c3)OCO4)o2)cc1 | -1 | 9 | 3.9* | . | 3
